# Results filed as inconclusive are left out. A call without a number means that no potency is given here. A number with no mark means an inactive call. Activity calls are given as the source filed them. The call rests on the fitted dose curve; in most records, active means well fitted curve in the direction sought with a large enough effect; inconclusive means small, poorly fitted or top-dose-only effect, or another doubt; inactive means no such curve, though single readings can be large; an effect the other way counts as inactive or inconclusive.
# How the values were obtained:
# [1] = biological target: Aldehyde dehydrogenase, mitochondrial (Homo sapiens) (UniProt P05091); assay: qHTS for Inhibitors of the Aldehyde Dehydrogenase Family (ALDH2) Primary screen (AID 2061308); conditions: ALDH2 enzyme inhibition qHTS, 1536-well; series mostly up to 56 µM; further: nearly all actives have a fitted effect of over 55% in size
# [2] = biological target: Retinaldehyde dehydrogenase 3 (Homo sapiens) (UniProt P47895); assay: qHTS for Inhibitors of the Aldehyde Dehydrogenase Family (ALDH1A3) Primary screen (AID 2061315); conditions: ALDH inhibition qHTS; series mostly up to 56 µM
# [3] = BET inhibitor-based combinations targeting novel dependencies in MECOM-rearranged (r) AML: SET-2 cell line (AID 2202231); conditions: SET-2 AML cells viability, CellTiter-Glo luminescence, 48 h; viability: stronger effect = lower value, concentration not given here; further: nearly all actives have a fitted effect of over 35% in size
# Procedure, shortened: (§1)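 500 cells/well; 11-pt dose curve; 48 h, standard incubator; CellTiter-Glo luminescence after 15 min RT; DMSO/empty-well normalization; AUC plus Z-AUC (mean-centered within each line).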
# [4] = BET inhibitor-based combinations targeting novel dependencies in MECOM-rearranged (r) AML: AML-194 cell line (AID 2202237; further: potency means the concentration at half of the fitted maximal effect; nearly all actives have a fitted effect of over 40% in size); conditions: AML-194 (MECOM-r AML) viability, CellTiter-Glo, 48 h; series mostly up to 46 µM
# Procedure, shortened: as §1
Structure (SMILES),Potency [1],Potency [2],viability [3] [%],Potency [4]
Cc1ccc(S(=O)(=O)n2ccc(-c3c(-c4ccc(Cl)cc4)noc3C)n2)cc1,inactive,inactive,,
COC(=O)C(Cc1ccccc1)NC(=O)c1ccccc1 (centres undefined),inactive,inactive,,
CNc1nc(Cc2ccccc2)nc2c1CCNC[C@@H]2C,inactive,inactive,,
CC(C)C1(O)NC(=O)C(CC2(O)c3ccccc3N3C(=O)C(C)(C)NC32)n2c1nc1ccccc1c2=O (centres undefined),inactive,inactive,,
CC(C)=CCC/C(C)=C/CCC1(C)Oc2c(c(O)cc3c2CN(C(CCC(=O)O)C(=O)O)C3=O)CC1O (centres undefined),inactive,inactive,,
O=C(O)c1ccnc2cc(C(OCC3CCC(F)(F)CC3)c3ccccc3Cl)[nH]c12 (centres undefined),inactive,inactive,,
CC(C)CNCc1ccc(-c2ccccc2S(=O)(=O)N2CCCC2)cc1,inactive,inactive,,
N#Cc1cccc(-c2nc(-c3cccnc3)no2)c1,inactive,inactive,,
CC(C)=CCC[C@](C)(O[C@@H]1O[C@H](CO[C@@H]2OC[C@H](O)[C@H](O)[C@H]2O)[C@@H](O)[C@H](O)[C@H]1O)[C@H]1CC[C@]2(C)[C@@H]1[C@H](O)C[C@@H]1[C@@]3(C)CC[C@H](O[C@@H]4O[C@H](CO)[C@@H](O)[C@H](O)[C@H]4O[C@@H]4O[C@H](CO)[C@@H](O)[C@H](O)[C@H]4O)C(C)(C)[C@@H]3CC[C@]12C,inactive,inactive,,
C=C[C@H]1[C@H](O[C@@H]2O[C@H](CO)[C@@H](O)[C@H](O)[C@H]2O)OC=C(C(=O)OC)[C@H]1C[C@@H]1c2cc(O)c(O)cc2CCN1C(C)=O,inactive,inactive,,
C/C=C1\[C@H](O[C@@H]2O[C@H](CO)[C@@H](O)[C@H](O)[C@H]2O)OC=C(C(=O)OC)[C@H]1CC(=O)OC,inactive,inactive,,
CC1(C)CC=C(c2cnc3ccccc3c2)c2cc(C(=O)Nc3ccc(C(=O)O)cc3)ccc21,inactive,inactive,,
COc1c2c(c(C)c3c1C(=O)OC3)OC1(C)CC(O)C34OC(OC)(CC(OC(C)=O)C3(C)C1C2)OC4(C)C (centres undefined),inactive,inactive,,
C=CC(C)(C)C1(CC2NC(=O)C3CCCN3C2=O)C(=O)Nc2cc3c(cc21)C=CC(C)(C)O3 (centres undefined),inactive,inactive,,
OCC1=CC[C@@H]2C=CO[C@@H](O[C@@H]3O[C@H](CO)[C@@H](O)[C@H](O)[C@H]3O)[C@H]12,inactive,inactive,,
CC(C)c1ccc2c(c1)C(O)CC1C(C)(C(=O)O)CCCC21C (centres undefined),inactive,inactive,,
C=C1CCC2C(C)(C)CC(=O)CC2(C)C1CCC(C)CCOC(C)=O (centres undefined),inactive,inactive,,
Nc1nonc1C(=Nc1ccc(F)c(Cl)c1)NO,inactive,inactive,,
C=CC(C)(O)CC/C=C(\C)C(=O)O[C@@H]1[C@@H](O)[C@H](OC(C)(C=C)CC/C=C(\C)C(=O)O[C@@H]2O[C@H](CO)[C@@H](O)[C@H](O)[C@H]2O)O[C@H](CO)[C@H]1OC(=O)/C(C)=C/CCC(C)(O)C=C (some centres undefined),inactive,inactive,,
COc1cccc(CN(C(=O)CC(C)(C)C)[C@H]2C[C@H](C(=O)N3CCNCC3)N(Cc3ccc4c(c3)OCO4)C2)c1,inactive,inactive,,
Fc1cccc(CN(C2=NCCN2)c2c(Cl)cccc2Cl)c1,inactive,inactive,,
COC(=O)C1=CO[C@@H](O[C@@H]2O[C@H](CO)[C@@H](O)[C@H](O)[C@H]2O)[C@@H]2[C@@H](CO)[C@@H](O)C(O)[C@H]12 (some centres undefined),inactive,inactive,,
COc1cc(/C=C2\CCCN([C@@H](C)c3ccc(F)cc3)C2=O)ccc1-n1cnc(C)c1,inactive,inactive,,
CC(C)CC(=O)OC[C@H]1O[C@@](COC(=O)CC(C)C)(O[C@H]2O[C@H](CO)[C@@H](O)[C@H](O)[C@H]2OC(=O)CC(C)C)[C@@H](OC(=O)CC(C)C)[C@@H]1O,inactive,inactive,,
C/C=C/c1cc(OC)c2c(c1)[C@@H](C)[C@@H](c1ccc(O)c(OC)c1)O2,inactive,inactive,,
Cc1cc(CS(=O)(=O)c2ccccc2)cc(OCc2ccc(CN3CCC[C@@H]3CO)cc2)c1,inactive,inactive,87.8,18.6 µM (active)

# — PubChem BioAssay (NCATS)
